# Screening data deposited in PubChem by several laboratories.
# eIF4E 4G PPI: eIF4E–eIF4G protein interaction inhibitors, primary screen, biochemical, uHTS, TR-FRET, eIF4GI fragment. inhibition, % at 21.7 µM. Eukaryotic translation initiation factor 4E (Mus musculus) + Eukaryotic translation …. 0.37% of 220,000 active. TR-FRET eIF4E-eIF4GI(517-606) binding, 2 h. AID 782, 2007;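 active means inhibition above about 30%, limit read from the data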;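 further: 0% = full FRET control wells and 100% = background wells lacking eIF4GI fragment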
# Target sequence (P63073 whole entry, looked up, the tested form may be a part): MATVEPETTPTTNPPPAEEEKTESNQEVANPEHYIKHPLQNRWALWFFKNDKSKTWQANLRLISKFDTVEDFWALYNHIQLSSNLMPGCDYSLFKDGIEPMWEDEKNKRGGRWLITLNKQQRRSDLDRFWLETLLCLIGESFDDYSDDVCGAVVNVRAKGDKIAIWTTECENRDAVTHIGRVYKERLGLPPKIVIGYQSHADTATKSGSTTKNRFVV
# Target sequence (Q04637 whole entry, looked up, the tested form may be a part): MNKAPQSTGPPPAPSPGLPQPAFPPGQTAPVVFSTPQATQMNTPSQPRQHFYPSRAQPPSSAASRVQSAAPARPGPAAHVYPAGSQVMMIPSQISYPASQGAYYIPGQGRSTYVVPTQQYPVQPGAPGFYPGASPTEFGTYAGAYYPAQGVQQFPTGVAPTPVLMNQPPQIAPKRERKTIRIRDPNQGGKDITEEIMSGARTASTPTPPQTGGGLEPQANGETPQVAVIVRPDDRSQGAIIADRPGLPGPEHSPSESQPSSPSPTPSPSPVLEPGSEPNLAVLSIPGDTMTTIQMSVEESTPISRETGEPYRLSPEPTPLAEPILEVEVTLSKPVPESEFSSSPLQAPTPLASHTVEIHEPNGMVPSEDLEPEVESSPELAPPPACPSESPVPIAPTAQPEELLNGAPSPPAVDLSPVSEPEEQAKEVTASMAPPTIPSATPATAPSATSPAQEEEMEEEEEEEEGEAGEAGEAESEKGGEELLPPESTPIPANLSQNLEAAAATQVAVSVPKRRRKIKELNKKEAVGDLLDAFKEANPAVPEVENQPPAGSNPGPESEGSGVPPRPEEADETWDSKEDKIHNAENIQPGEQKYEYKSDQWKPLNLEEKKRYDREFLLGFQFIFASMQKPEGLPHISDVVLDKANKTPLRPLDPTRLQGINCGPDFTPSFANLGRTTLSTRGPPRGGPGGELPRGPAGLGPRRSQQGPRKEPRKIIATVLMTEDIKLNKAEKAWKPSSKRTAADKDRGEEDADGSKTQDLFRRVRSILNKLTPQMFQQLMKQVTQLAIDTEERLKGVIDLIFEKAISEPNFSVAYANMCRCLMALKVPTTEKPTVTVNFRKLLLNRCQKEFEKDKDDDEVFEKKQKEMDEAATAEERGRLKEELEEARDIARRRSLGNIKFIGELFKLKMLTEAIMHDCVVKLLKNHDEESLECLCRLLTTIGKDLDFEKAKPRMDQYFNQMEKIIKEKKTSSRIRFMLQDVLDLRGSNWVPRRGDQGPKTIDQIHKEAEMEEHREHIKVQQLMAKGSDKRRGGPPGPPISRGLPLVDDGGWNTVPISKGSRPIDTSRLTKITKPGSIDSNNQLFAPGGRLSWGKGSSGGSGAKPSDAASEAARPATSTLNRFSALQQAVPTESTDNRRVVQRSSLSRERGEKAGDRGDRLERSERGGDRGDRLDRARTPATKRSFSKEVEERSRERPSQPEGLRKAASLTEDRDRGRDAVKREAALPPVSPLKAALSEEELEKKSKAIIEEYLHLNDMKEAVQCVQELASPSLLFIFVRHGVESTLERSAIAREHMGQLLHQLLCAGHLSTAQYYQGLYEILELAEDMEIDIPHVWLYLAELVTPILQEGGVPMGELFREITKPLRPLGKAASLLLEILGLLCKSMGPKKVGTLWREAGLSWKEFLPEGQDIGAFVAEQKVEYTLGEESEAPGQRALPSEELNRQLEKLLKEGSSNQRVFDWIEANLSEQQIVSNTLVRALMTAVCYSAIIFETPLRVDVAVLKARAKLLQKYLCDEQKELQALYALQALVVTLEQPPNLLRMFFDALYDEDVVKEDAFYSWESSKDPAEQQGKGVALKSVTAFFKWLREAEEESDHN
# eIF4H inh: human eIF4H binding inhibitors, primary screen, translation initiation inhibitor project, biochemical, uHTS, fluorescence polarization | Eukaryotic translation initiation factor 4H (Homo sapiens), Q15056 | eIF4H fluorescence polarization binding assay | inhibition, % at 35 µM | 0.94% of 290,000 active;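 further: calls also rest on retests at 20 µM and on dose response follow-up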
# PABP FP inh: PABP poly(A) RNA binding inhibitors, primary screen, biochemical, fluorescence polarization, uHTS; Polyadenylate-binding protein 1 (Homo sapiens), P11940; calls only at 35 µM; 1% of 290,000 active;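 further: calls also rest on retests at 20 µM and on dose response follow-up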
# PABP1 MLLE inh: inhibitors of PABP1 MLLE–PAM2 peptide binding, primary screen, biochemical, fluorescence polarization, FITC-PAM2, GST-MLLE. AID 588489, 2011. 0.36% of 360,000 active. Polyadenylate-binding protein 1 (Homo sapiens), P11940. inhibition, % at 20 µM; in the data active means inhibition above about 35%, passing the limit was not always enough;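 further: plate controls were DMSO wells with GST-MLLE for no effect and wells lacking GST-MLLE protein for full effect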
# PERK inhibitor: block of dimerizer-induced PERK translation repression, primary screen, PERK inhibitor project, CHO PERK-DD cells, SEAP luminescence, HTS | AID 1416, 2008 | CHO PERK-DD fusion, SEAP luminescence translation reporter | 0.17% of 220,000 active | inhibition, % at 5.6 µM | Eukaryotic translation initiation factor 2-alpha kinase 3 (Homo sapiens), Q9NZJ5;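 active means inhibition above the mean inhibition of all tested compounds plus 3 SD, set separately per screening campaign, cut at about 2.9% in these data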;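 further: PERK kinase domain activated by AP20187 dimerizer at 100 nM; 0% = DMSO with dimerizer and 100% = rapamycin at 8.4 µM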
# Numbers without * were called inactive; i = inactive; u = inconclusive; x = no result shown; + = active, no number; ! = not confirmed by another sample; [ ] = another dose, or the depositor's remark. Shown are actives, neighbours in structure and some others; about 1.6% of the full set was active somewhere. Unless noted, how the calls were made is not given here.
SMILES,eIF4E 4G PPI,eIF4H inh,PABP FP inh,PABP1 MLLE inh,PERK inhibitor
CCCCCN(C(=O)CCC(=O)OCc1cccc(Br)c1)c1c(N)n(CCCC)c(=O)[nH]c1=O,x,x,x,2,x
CC(Sc1ccc2c(c1)OCCO2)C(=O)Nc1ccc2c(c1)OCO2 (centres undefined),4,7,i,22,0
COc1ccc(/C=c2\sc3nc(-c4ccccc4OC)nn3c2=O)c(OC)c1,-29,-1,i,51*,1
CCc1ccc(-c2cc(C(=O)NN3CCOCC3)c3ccccc3n2)cc1,8,0,i,0,-2
CCN(CC)Cc1cc(O)c(CN(CC)CC)cc1O,23,u,i,74*,0
CCOc1ccccc1NC(=O)N1CCC(NC(=O)c2cccc(C)c2)CC1,56*,17,i,-17,-1
Cc1ccc(NC(=O)CCNC(=O)c2ccc([N+](=O)[O-])cc2)cc1C,x,5,i,-1,x
Cn1c(/C=C/c2ccc([N+](=O)[O-])o2)nc2ccccc2c1=O,2,u,+,-17,-1
Cc1ccc(S(=O)(=O)N(C)CC(=O)N(C)CCOc2ccccc2)cc1,x,x,x,-2,x
O=C(NC(=S)Nc1nc(-c2ccccc2)cs1)c1cccnc1,-5,-6,i,17,0
Cc1cc(C(=O)OCC(=O)c2ccc(Br)s2)c(C)o1,-5,70*,+,x,1
CN(C=O)c1ccc(CSc2ccccc2)cc1,x,x,x,15,x
O=c1[nH]c2cc3c(cc2cc1CN(CCc1ccccc1)Cc1nnnn1CC1CCCO1)OCO3 (centres undefined),8,u,+,10,0
OCC1CCCN(C(=S)Nc2ccc(Nc3ccccc3)cc2)C1 (centres undefined),-2,u,+,-90,0
Cn1nccc1C(=O)c1ccc(Cl)cc1,1,8,i,-4,3.1*
COc1ccc(NS(=O)(=O)c2ccc(N3CCOCC3)c(NC(=O)c3ccccc3Cl)c2)cc1,2,0,i,5,-1
COc1ccc2c(c1)c(C(O)CN1CCN(Cc3ccc4c(c3)OCO4)CC1)c(C)n2C (centres undefined),-3,10,i,0,-1
Cc1cc(C)cc(-n2c(SCC(=O)Nc3cccc(S(=O)(=O)NC4=NCCCCC4)c3)nc3ccccc3c2=O)c1,1,+,+,-12,-1
Cn1cc(C(CO)Cc2ccccc2)c2ccccc21 (centres undefined),x,x,x,-8,x
O=C1C=C(c2ccc3c(c2)OCO3)CCC1,x,x,x,7,x
COc1ccc(-c2nnc(NC(=O)c3cccs3)s2)c(OC)c1,14,55*,i,0,0
COc1ccc(NC(=O)c2noc3c2CCC3)cc1,12,107*,+,3,-1
O=C(CC1CCCCC1)NCC1CCCO1 (centres undefined),38*,-6,i,3,1
COc1cccc2sc(Nc3nnc(-c4ccc(F)cc4)o3)nc12,-1,17,i,-2,-1
COc1c(C)cc(C(=O)C2CCCN(Cc3ccc(Oc4ncccn4)cc3)C2)cc1C (centres undefined),70*,3,i,4,-1
SMILES,eIF4E 4G PPI,eIF4H inh,PABP FP inh,PABP1 MLLE inh,PERK inhibitor
Cc1ccc(-c2cc(C(=O)N3CCN(C(=O)c4ccco4)CC3)[nH]n2)c(C)c1,x,-14,i,-2,x
Cc1ccc(S(=O)(=O)NC(=O)c2ccccc2C)cc1,x,-5,i,0,x
Cc1ccc(S(=O)(=O)N(C)C)cc1NC(=S)NNC(=O)C1CC1,2,-2,i,-28,0
CN1CC=C2C(C#N)=C(N)C(C#N)(C#N)[C@H](c3cccs3)[C@H]2C1,0,u,i,122,1
CN(C=[N+](C)C)c1cccc2c1C(=O)c1ccccc1C2=O,-3,u,i,86*,0
CCCCCNc1nc(NCCCO)c(C#N)c2c1CN(C)CC2,1,127,i,19,0
O=C(/C=C/c1c(Cl)cccc1Cl)N1CCN(c2ncccn2)CC1,-2,2,i,1,0
Cc1ccc(C)c(S(=O)(=O)Nc2cc(SCC(=O)O)c(O)c3ccccc23)c1,34*[fluorescence artefact?],-4,i,29,0
O=C(O)c1cc(-c2cccs2)nn1-c1cccc(Cl)c1,1,10,i,12,1
CC(C)CC(=O)Nc1ccc2ccccc2c1,-4,-4,i,-6,3.2*!
O=C(NC(Cc1ccccc1)C(=O)O)/C(=C\c1ccco1)NC(=O)c1ccccc1 (centres undefined),10,91*,+,7,1
NC(=O)CC1NC(=O)c2cc([N+](=O)[O-])cc(I)c2OCCC(C(N)=O)NC(=O)[C@@H]2CCCN2C1=O (some centres undefined),4,+,i,x,0
Cc1cc(C(=O)O)ccc1-c1ccc(/C=C2\SC(=O)N(CC(=O)Nc3ccc4c(c3)OCO4)C2=O)o1,x,u,u,-100,x
O=S1(=O)CCC(NC(=S)SCCOc2ccccc2)C1 (centres undefined),0,0,i,40*,0
CC1CN(C(=O)COC(=O)CSc2ccc([N+](=O)[O-])cc2)CC(C)O1 (centres undefined),x,x,x,39,x
COc1cccc2sc3ccc(NCCC4CCCN4C)cc3c(=O)c12 (centres undefined),x,79*,+,-17,x
C#CCCOC(=O)N1C2=NC(C(=O)OC)=C(C(=O)OC)[C@@H]3Nc4ccccc4[C@]23C[C@H]1C(=O)OC,x,x,x,7,x
Cc1oc(C(C)(C)C)cc1C(N)=O,1,-4,i,4,3.0*
CCc1ccc(NC(=O)c2noc3c2CCC3)cc1,14,83,i,4,0
CCOc1ccc(N2C(=O)CC(Sc3ccccc3C(=O)O)C2=O)c([N+](=O)[O-])c1 (centres undefined),-2,-4,i,40*,1
Cc1cc(C)n(CC2CC(=O)N(c3ccc(C)c(Cl)c3)C2=O)n1 (centres undefined),6,u,+,13,-1
Cc1cc(C(F)(F)F)c2c(N)c(C(=O)Nc3cc(C)on3)sc2n1,2,59*,+,24,2
OC(COCc1ccccc1)COCc1ccccc1,x,x,x,16,x
COc1cc(CNc2ccc(N3CCCC3)cc2)ccc1OCc1ccccc1,7,0,i,-33,1
CC1CCN(c2ccccc2NC(=S)NC(=O)c2cccs2)CC1,-2,-3,i,35,1
C=CCOc1ccc(/C=N/NC(=O)c2c(C)nc3ccc(Cl)cn23)cc1,x,10,i,-5,x
